The results in this text go back to PubChem BioAssay.

Structures are written as SMILES. Values without a mark were called inactive. For some of these results: Measured potencies and affinities stand elsewhere. Active and inactive are the calls of the source. Unless noted, how the calls were made is not given here.

Test [1] is described as follows: antimalarial activity against Dd2 strain (AID 2302;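 active means growth inhibition above 50% at the single 2 µM test dose, taken to imply half-maximal potency below 2 µM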;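 further: 0% = DMSO untreated growth and 100% = chloroquine plus artemisinin killed control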). As to conditions: P. falciparum Dd2 in RBCs, LDH growth readout, 72 h; at 2 µM; hits give high values.
Test [2] in a line: HepG2 cytotoxicity, primary screen, cytotoxicity control for P. falciparum antimalarial project, cell-based, ATP luminescence (AID 2303;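 active means inhibition above 50%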;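 further: 0% = DMSO wells and 100% = digitonin-killed cells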). Particulars: HepG2 viability, 24-48 h, at 10 µM, hits give high values.
Test [3] addresses L-lactate dehydrogenase (Plasmodium falciparum (isolate CDC / Honduras)) (UniProt Q27743). The test is described as follows: PfLDH activity inhibition – cell lysate, 3D7 strain, counter-screen for P. falciparum growth inhibition project (AID 2304).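 Further: 0% = vehicle and 100% = reference inhibitor.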 As to conditions: P. falciparum 3D7 crude extract, LDH APAD/NBT absorbance; at 2 µM; hits give high values.
The nature of test [4]: inhibition of 3D7 malaria parasite growth – strain 3D7 (AID 2306).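 Further: 0% = DMSO wells and 100% = chloroquine plus artemisinin control wells.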 Particulars: P. falciparum 3D7 erythrocytic growth, LDH absorbance, 72 h; at 2 µM; hits give high values.
The target of test [5] is Calcium-dependent protein kinase 1 (Plasmodium falciparum (isolate 3D7)) (UniProt P62344). The test is described as follows: PfCDPK1 kinase inhibitors, biochemical, TCAMS library (AID 1159585; cut-off not given, nearly all actives have IC50 up to about 0.98 µM;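 further: inhibitors leave more ATP so luminescence rises with inhibition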). Particulars: recombinant PfCDPK1, Kinase-Glo ATP depletion luminescence. (In general: Kinase-Glo measures the ATP left after a reaction by luminescence.)
Sequence of Calcium-dependent protein kinase 1 (Plasmodium falciparum (isolate 3D7)) (P62344 whole entry, looked up): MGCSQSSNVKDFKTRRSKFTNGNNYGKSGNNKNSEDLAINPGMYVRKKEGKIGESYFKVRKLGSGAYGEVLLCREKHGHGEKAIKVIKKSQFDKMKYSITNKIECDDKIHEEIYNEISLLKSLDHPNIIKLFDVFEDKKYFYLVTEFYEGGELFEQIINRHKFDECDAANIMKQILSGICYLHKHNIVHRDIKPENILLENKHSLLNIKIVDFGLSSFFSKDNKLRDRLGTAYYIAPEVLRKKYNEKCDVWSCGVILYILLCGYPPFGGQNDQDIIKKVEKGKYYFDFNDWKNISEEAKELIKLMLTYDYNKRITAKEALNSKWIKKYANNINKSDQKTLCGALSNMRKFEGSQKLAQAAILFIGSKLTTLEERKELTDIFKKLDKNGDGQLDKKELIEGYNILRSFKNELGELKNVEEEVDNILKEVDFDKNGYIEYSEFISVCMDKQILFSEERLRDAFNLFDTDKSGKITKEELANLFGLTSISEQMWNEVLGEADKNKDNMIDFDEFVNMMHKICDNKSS
Test [6] has as its target Plasmodium falciparum protein kinase 6 (PK6, PF3D7_1337100) (UniProt Q8IDW1). The test is described as follows: PfPK6 kinase inhibitors, biochemical, TCAMS library (AID 1159586). As to conditions: recombinant PfPK6, Kinase-Glo ATP depletion luminescence.
Test [7] has as its target Protein kinase 7 (PK7), Plasmodium falciparum 3D7 (PF3D7_0213400) (UniProt Q7YTF7). Kind of test: inhibition of Plasmodium PK7 catalytic activity – biochemical, TCAMS antimalarial set, Kinase-Glo luminescence (AID 1159587). Particulars: recombinant PfPK7, Kinase-Glo ATP depletion luminescence.
Test [8] addresses Calcium-dependent protein kinase 4 (Plasmodium falciparum (isolate 3D7)) (UniProt Q8IBS5). Kind of test: PfCDPK4 kinase inhibitors, biochemical, TCAMS library (AID 1159588; cut-off not given, nearly all actives have IC50 up to about 0.91 µM). As to conditions: recombinant PfCDPK4, Kinase-Glo ATP depletion luminescence.

Sequence of Calcium-dependent protein kinase 4 (Plasmodium falciparum (isolate 3D7)) (Q8IBS5 whole entry, looked up): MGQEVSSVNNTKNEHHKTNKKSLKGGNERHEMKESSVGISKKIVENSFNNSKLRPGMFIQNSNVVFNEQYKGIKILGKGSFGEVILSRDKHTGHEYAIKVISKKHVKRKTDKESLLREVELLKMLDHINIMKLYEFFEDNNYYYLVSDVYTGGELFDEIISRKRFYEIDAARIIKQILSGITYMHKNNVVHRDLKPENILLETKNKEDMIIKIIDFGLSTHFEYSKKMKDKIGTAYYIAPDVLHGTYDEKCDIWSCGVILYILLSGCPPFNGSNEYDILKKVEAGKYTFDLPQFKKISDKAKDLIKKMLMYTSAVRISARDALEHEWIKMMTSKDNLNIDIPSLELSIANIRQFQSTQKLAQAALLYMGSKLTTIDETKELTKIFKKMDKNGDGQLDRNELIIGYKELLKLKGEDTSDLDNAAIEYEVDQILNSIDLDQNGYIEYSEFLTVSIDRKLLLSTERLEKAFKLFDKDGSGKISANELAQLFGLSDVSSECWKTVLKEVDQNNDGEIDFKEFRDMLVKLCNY
Sequence of Protein kinase 7 (PK7), Plasmodium falciparum 3D7 (PF3D7_0213400) (Q7YTF7 1-343): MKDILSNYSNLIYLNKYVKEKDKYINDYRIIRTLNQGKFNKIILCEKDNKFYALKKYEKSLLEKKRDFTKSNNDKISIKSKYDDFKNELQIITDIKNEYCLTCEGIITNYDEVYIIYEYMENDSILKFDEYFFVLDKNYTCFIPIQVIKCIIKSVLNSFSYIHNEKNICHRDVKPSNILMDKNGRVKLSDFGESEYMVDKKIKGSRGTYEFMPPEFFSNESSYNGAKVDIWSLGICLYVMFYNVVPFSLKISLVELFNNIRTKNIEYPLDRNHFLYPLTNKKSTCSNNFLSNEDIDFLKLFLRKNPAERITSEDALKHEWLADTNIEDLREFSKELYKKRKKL
Sequence of Plasmodium falciparum protein kinase 6 (PK6, PF3D7_1337100) (Q8IDW1 1-305): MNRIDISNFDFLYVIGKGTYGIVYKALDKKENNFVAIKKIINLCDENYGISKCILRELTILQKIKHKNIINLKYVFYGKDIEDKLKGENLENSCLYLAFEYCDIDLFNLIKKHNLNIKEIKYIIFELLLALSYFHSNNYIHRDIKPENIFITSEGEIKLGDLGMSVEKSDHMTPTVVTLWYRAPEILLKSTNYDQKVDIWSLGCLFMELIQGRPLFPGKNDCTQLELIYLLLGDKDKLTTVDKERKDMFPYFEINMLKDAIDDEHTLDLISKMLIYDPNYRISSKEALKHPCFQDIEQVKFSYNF
Sequence of L-lactate dehydrogenase (Plasmodium falciparum (isolate CDC / Honduras)) (Q27743 whole entry, looked up): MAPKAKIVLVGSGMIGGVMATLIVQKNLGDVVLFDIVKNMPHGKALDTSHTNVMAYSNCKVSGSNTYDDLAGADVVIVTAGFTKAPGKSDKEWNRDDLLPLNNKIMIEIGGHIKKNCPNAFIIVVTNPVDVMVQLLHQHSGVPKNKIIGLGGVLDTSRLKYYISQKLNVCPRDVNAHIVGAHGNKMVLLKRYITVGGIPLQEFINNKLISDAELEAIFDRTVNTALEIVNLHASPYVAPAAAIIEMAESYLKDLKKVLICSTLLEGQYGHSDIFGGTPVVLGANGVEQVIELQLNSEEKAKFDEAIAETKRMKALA

With `COc1ccc(NC(=O)c2csc(-c3cc(NC(=O)c4ccnc(N5CCCC5)c4)ccc3C)c2)cc1N1CCN(C)CC1`, the growth inhibition in test [1] was 80% (active); in test [4], 100% (active). The inhibition (usually the drop in the measured response relative to a control, in per cent) in test [2] was 4%; in test [3], 1%. Further, the result in test [5], in test [6], in test [7] and in test [8] was inactive.

Regarding `O=C(C=Cc1ccc(-c2ccccc2)cc1)N1CCC(CCN2CCC(c3c[nH]c4ccccc34)CC2)CC1`, the growth inhibition is 16% in test [1] and 87% (active) in test [4]. The results for the inhibition in test [2] and in test [3] were 44% and 2%, respectively. Further, the result in test [5], in test [6], in test [7] and in test [8] was inactive.

`COc1cc2ncnc(Nc3ccc(OCc4ccccc4Br)c(OC)c3)c2cc1OC`: the growth inhibition in test [1] is 62% (active); in test [4], 100% (active). Also, the results for the inhibition in test [2] and in test [3] were 11% and -1%, respectively. The result in test [5], in test [6], in test [7] and in test [8] was inactive.

As for `CCOc1ccc(S(=O)(=O)N(C)c2ccc(OCC(=O)Nc3nccs3)cc2)cc1`, the growth inhibition in test [1] is 4%; in test [4] it was 95% (active). Also, the results for the inhibition in test [2] and in test [3] were 8% and 3%, respectively. For the same molecule, the outcome in test [5], in test [6], in test [7] and in test [8] was inactive.

Take `Cc1cccc2[nH]c(-c3ccc(-c4ccc(CN5CCN(CCN6CCOCC6)CC5)cc4)s3)nc12`: the growth inhibition in test [1] was 99% (active); in test [4], 100% (active). Besides, the inhibition is 41% in test [2] and 3% in test [3]. Moreover, the result in test [5], in test [6], in test [7] and in test [8] was inactive.

Turning to `CCOc1ccc2c(NN=Cc3cc(OC)c(OC)cc3OC)cc(C)nc2c1`, the growth inhibition is 97% (active) in test [1] and 101% (active) in test [4]. Besides, the inhibition was 24% in test [2] and 4% in test [3]. The outcome in test [5], in test [6], in test [7] and in test [8] was inactive.

Turning to `Nc1nc(N)c2c(ccc3c2ccn3Cc2ccc(OCc3ccccc3)cc2)n1`, the growth inhibition in test [1] was 1%; in test [4], 98% (active). For the same molecule, the inhibition in test [2] was 5%; in test [3] it was -2%. Moreover, the result in test [5], in test [6], in test [7] and in test [8] was inactive.

Take `CO/C(=C\C=C\c1cc2cc(Cl)c(Cl)cc2[nH]1)C(=O)Nc1ccc(NCCN(C)C)nc1`: the growth inhibition in test [1] was 56% (active); in test [4] it was 93% (active). Also, the results for the inhibition in test [2] and in test [3] were 27% and -1%, respectively. In addition, the outcome in test [5], in test [6], in test [7] and in test [8] was inactive.

With `COc1cc(O)c2c(=O)c(OC)c(-c3cccc(Cl)c3OCC(=O)O)oc2c1OC`, the growth inhibition in test [1] was -2%; in test [4] it was 100% (active). Besides, the inhibition in test [2] is -6%; in test [3] it was -1%. Moreover, the result in test [5], in test [6], in test [7] and in test [8] was inactive.

In the case of `CN1CCCN(Cc2ccc(-c3ccc(NC(=O)c4ccc(C#N)cc4)cc3)cc2)CC1`, the growth inhibition in test [1] was 28%; in test [4], 91% (active). Also, the inhibition is 30% in test [2] and 4% in test [3]. Moreover, the result in test [5], in test [6], in test [7] and in test [8] was inactive.

As to `Cc1ccc(C(=O)Nc2cc(C(F)(F)F)cc(C(F)(F)F)c2)cc1[N+](=O)[O-]`, the growth inhibition in test [1] is 61% (active); in test [4], 101% (active). The inhibition in test [2] is 17%; in test [3], 1%. Moreover, the result in test [5], in test [6], in test [7] and in test [8] was inactive.

Regarding `CCCNCc1ccc(-c2ccc(CN(CCOC)C(=O)Cc3cccnc3)cc2)nc1`, the growth inhibition in test [1] was 13%; in test [4], 92% (active). For the same molecule, the inhibition in test [2] is 10%; in test [3] it was -1%. Also, the outcome in test [5], in test [6], in test [7] and in test [8] was inactive.

In the case of `O=C(Nc1ccc(Cl)cc1F)N[C@H]1CCN(CCCCCNC(=O)[C@@H]2C[C@H]2c2ccc(Cl)c(Cl)c2)C1`, the growth inhibition in test [1] is -3%; in test [4], 87% (active). For the same molecule, the inhibition is 29% in test [2] and 3% in test [3]. Also, the result in test [5], in test [6], in test [7] and in test [8] was inactive.

On to `CC(C)CN(Cc1c(O)ccc2[nH]c(-c3ccc(F)cc3F)nc12)CC(C)C`, for which the growth inhibition was 92% (active) in test [1] and 98% (active) in test [4]. Also, the inhibition was 11% in test [2] and -2% in test [3]. Further, the result in test [5], in test [6], in test [7] and in test [8] was inactive.

As for `CS(=O)(=O)c1ccc(Nc2ncc(-c3ccc(S(C)(=O)=O)cc3)c(OCC(F)(F)F)n2)cc1`, the growth inhibition in test [1] is 98% (active); in test [4], 97% (active). Further, the figures for the inhibition in test [2] and in test [3] were -7% and -3%, respectively. Also, the outcome in test [5], in test [6], in test [7] and in test [8] was inactive.

`CCCCCCCc1c(C)[nH]c2ccccc2c1=O`: the growth inhibition in test [1] was 96% (active); in test [4] it was 98% (active). Further, the figures for the inhibition in test [2] and in test [3] were -14% and -7%, respectively. The outcome in test [5], in test [6], in test [7] and in test [8] was inactive.

As to `CN(CCCNCc1cccc2ccccc12)CCCNCc1cccc2ccccc12`, the growth inhibition in test [1] is 94% (active); in test [4], 100% (active). In addition, the inhibition in test [2] is 93% (active); in test [3] it was -3%. Also, the result in test [5], in test [6], in test [7] and in test [8] was inactive.

Consider `CN(C)C(=O)n1cnc(S(=O)(=O)N(C)c2ccc(Cl)cc2)n1`, for which the figures for the growth inhibition in test [1] and in test [4] were 80% (active) and 88% (active), respectively. The inhibition in test [2] was 7%; in test [3], 3%. Moreover, the result in test [5], in test [6], in test [7] and in test [8] was inactive.

For `CCN1CCN(c2cc(C)c3cc(NC(=O)c4cc(OC)cc(OC)c4)ccc3n2)CC1`, the growth inhibition in test [1] is 90% (active); in test [4], 102% (active). The results for the inhibition in test [2] and in test [3] were 0% and 4%, respectively. Also, the outcome in test [5], in test [6], in test [7] and in test [8] was inactive.

`CCCc1cc(C)ccc1OCCCON1C(N)=NC(N)=NC1(C)C`: the growth inhibition in test [1] and in test [4] was 97% (active) in each case. The results for the inhibition in test [2] and in test [3] were 64% (active) and 2%, respectively. Besides, the result in test [5], in test [6], in test [7] and in test [8] was inactive.
